Source: PubChem BioAssay
LmPK inh = LmPK (Leishmania mexicana) enzyme inhibition | Q27686 | purified LmPK, Kinase-Glo ATP luminescence, 1 h | Potency, µM (highest dose often 57.5 µM), actives largely listed as inhibitors | 0.37% of 290,000 active
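Pyruvate kinase activity monitored as ATP production (luciferase luminescence). Conditions: 0.1 nM enzyme, 0.5 mM PEP, 0.1 mM ADP, 1 h, RT; normalized against uninhibited and no-enzyme wells.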
Tb PYK inh = blocks Trypanosoma brucei pyruvate kinase | Q57TT1 | 0.12% of 410,000 active | TbPYK enzyme, Kinase-Glo Plus ATP luminescence, 45 min | Potency, µM (highest dose often 76.8 µM), hits mostly inhibitors | AID 624173; further: nearly all actives have a fitted effect of over 50% in size
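Screened from lowest to highest concentration, compounds were pinned into TbPYK/substrate mixtures, and ADP (130 uM final) was added. Plates sat at room temperature for 45 min prior to Kinase-Glo Plus detection by luminescence.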
RE007 growth inh = less growth of the S. pombe RE007 Vpr strain. S. pombe RE007 Vpr strain, BacTiter-Glo ATP luminescence, 24 h. 0.21% of 360,000 active. AID 651644. Potency, µM (titrated, usually from 92.2 µM), most hits filed as inhibitors; active means well fitted falling curve with a large enough effect; inconclusive means small, poorly fitted or top-dose-only effect; inactive means no such curve, though single readings can be large or run the other way; further: nearly all actives have a fitted effect of over 50% in size
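Fission yeast RE007 carrying one integrated HIV-1 vpr copy, seeded at OD 0.01 in PMG+AL medium with 23 nL pinned compound. Grown 24 h at 30 degrees; viability read by BacTiter-Glo luminescence after 5 min.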
Cycloheximide cs = counter-screen for Shiga toxin inhibitors: cycloheximide protein synthesis inhibition; cell reporter, cycloheximide protein synthesis inhibition counterscreen; max response, %; 12% of 300,000 active; AID 2314; in the data active means max response mostly above about 13%, no sharp cut-off; inactive means mostly below about 14%; further: read at 38.3 µM for the half of the compounds with a filed dose
Giardia FBPA inh = inhibitors of Giardia lamblia fructose-1,6-bisphosphate aldolase | A8B2U2 | 0.71% of 290,000 active | Potency, µM (series often up to 59.6 µM), usual class: inhibitors | purified Giardia FBPA; further: nearly all actives have a fitted effect of over 55% in size
Target sequence (A8B2U2 whole entry, looked up): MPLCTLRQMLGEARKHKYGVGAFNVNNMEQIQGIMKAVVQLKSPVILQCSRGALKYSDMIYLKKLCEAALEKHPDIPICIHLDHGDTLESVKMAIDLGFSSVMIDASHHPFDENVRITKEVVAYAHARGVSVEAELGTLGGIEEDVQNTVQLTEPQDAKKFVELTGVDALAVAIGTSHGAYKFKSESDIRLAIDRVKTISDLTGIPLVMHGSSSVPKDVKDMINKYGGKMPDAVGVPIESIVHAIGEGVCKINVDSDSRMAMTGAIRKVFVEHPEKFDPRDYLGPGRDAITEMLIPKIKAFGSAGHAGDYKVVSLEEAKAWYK
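40 nM FBPA preincubated 10 min at RT with compound (up to 57.5 uM final), then substrate plus GAPDH/TPI/NAD/arsenate coupling and diaphorase/resazurin added. Fluorescence read after 20 min at RT, 525/598 nm.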
Shiga toxin inh = blocks Shiga toxin action in Vero cells | Vero cells, Shiga toxin protein synthesis inhibition reporter | inhibition, % at 38.7 µM | 9.2% of 290,000 active; in the data active means inhibition mostly above about 28%, no sharp cut-off; inactive means mostly below about 43%
Large screens that a line does not name were inactive; ! = not confirmed by another sample. The sample as a whole holds a higher share of hits than the screen did. Unless noted, the call rests on the fitted dose curve; in most records, active means well fitted curve in the direction sought with a large enough effect; inconclusive means small, poorly fitted or top-dose-only effect, or another doubt; inactive means no such curve, though single readings can be large; an effect the other way counts as inactive or inconclusive.

O=C(O)c1ccc(B(O)O)cc1	none (no result: LmPK inh, Tb PYK inh, RE007 growth inh, Cycloheximide cs, Shiga toxin inh)
CCOC(=O)c1sc(NC(=O)/C=C/c2c(F)cccc2Cl)nc1C	Cycloheximide cs 40.5
Cc1nnc(C)n1/N=C/c1ccc(-c2ccccc2Cl)o1	none
COc1ccccc1N(Cc1ccccc1)S(=O)(=O)c1cccc(C(=O)Nc2ccc(C)cn2)c1	none (no result: LmPK inh, Cycloheximide cs, Giardia FBPA inh, Shiga toxin inh)
CC(C)c1ccc(NC(=O)c2cc(Br)ccc2Br)cc1	Cycloheximide cs 43, Shiga toxin inh 60
Cc1ccccc1C(=O)Nc1ccc(Br)cn1	LmPK inh inconclusive, Cycloheximide cs 49, Shiga toxin inh 91
CCC(=O)N1c2ccccc2-c2nnc(SC)nc2OC1c1ccc(N(C)C)cc1 (stereo unspecified)	none
CC[C@H](C)[C@H](NC(=O)[C@H](Cc1ccccc1)NC(=O)[C@H](CC(C)C)NC(=O)[C@H](CCSC)NC(=O)[C@H](CCC(=O)O)NC(=O)[C@H](CCC(=O)O)NC(=O)[C@H](CC(=O)O)NC(=O)[C@H](CO)NC(=O)[C@@H]1CCCN1C(=O)[C@H](CCCCN)NC(=O)[C@@H](N)[C@@H](C)O)C(=O)N[C@@H](Cc1ccc(O)cc1)C(=O)NCC(=O)N[C@@H](Cc1cnc[nH]1)C(=O)N[C@@H](Cc1ccc(O)cc1)C(=O)N[C@@H](CCCCN)C(=O)N[C@@H](CCC(N)=O)C(=O)N[C@@H](C)C(=O)N[C@H](C(=O)N[C@H](C(=O)NCC(=O)N[C@@H](CC(=O)O)C(=O)N[C@H](C(=O)N[C@@H](CC(N)=O)C(=O)N[C@H](C(=O)N[C@@H](CCC(=O)O)C(=O)N[C@@H](CCCNC(=N)N)C(=O)N1CCC[C@H]1C(=O)NCC(=O)N[C@@H](CCSC)C(=O)N[C@@H](CC(C)C)C(=O)N[C@@H](CC(=O)O)C(=O)N[C@@H](Cc1ccccc1)C(=O)N[C@H](C(=O)O)[C@@H](C)O)[C@@H](C)O)[C@@H](C)CC)C(C)C)[C@@H](C)O	none (no result: LmPK inh, Tb PYK inh, RE007 growth inh)
CCOC(=O)C1(CCCc2ccccc2)CCN(C(=O)c2cncs2)CC1	none
CCOC(=O)c1ccc(NC(=O)CSc2nnc(CNc3ccc(C)cc3)n2C)cc1	none
COc1ccc(NC(=S)N/N=C/c2ccc(F)c(F)c2)cc1	Cycloheximide cs 20.2, Shiga toxin inh 41.1
COc1ccc(C)cc1NC(=O)CSc1nnc2ccc(-c3ccncc3)nn12	none (no result: LmPK inh, Cycloheximide cs, Giardia FBPA inh, Shiga toxin inh)
Cc1nn(C)c2c1c(C(F)(F)F)cc(=O)n2C(C)C(=O)NCc1ccccc1 (stereo unspecified)	none (no result: LmPK inh, RE007 growth inh, Cycloheximide cs, Giardia FBPA inh, Shiga toxin inh)
CCN1CCN(C(=O)c2cc3cc(Cl)ccc3[nH]2)CC1	none
CCCCS(=N)(=O)CC[C@H](N)C(=O)O (stereo partly specified)	none (no result: LmPK inh, Tb PYK inh, RE007 growth inh, Cycloheximide cs, Shiga toxin inh)
O=C(CSc1nnc(-c2ccccc2)c(-c2ccccc2)n1)NCCc1ccccc1	none (no result: LmPK inh, RE007 growth inh, Cycloheximide cs, Giardia FBPA inh, Shiga toxin inh)
Cc1ccc(-n2nc3c(=O)n(CC(=O)NCc4cccs4)nc(C)c3c2C)cc1	none
CCc1ccc(S(=O)(=O)/N=C2\C=C(NS(=O)(=O)c3ccccc3)C(=O)c3ccccc32)cc1	Cycloheximide cs 30, Giardia FBPA inh inconclusive, Shiga toxin inh 44
CCCCc1ccc(-c2ccc(Br)cc2)nc1	Cycloheximide cs 35, Shiga toxin inh 86
Cc1ccc(Nc2nc(-c3c(C)nc4ncccn34)cs2)cc1	none
Cc1ccc(S(=O)(=O)NN2CCCCCC2)cc1	none (no result: LmPK inh, Cycloheximide cs, Giardia FBPA inh, Shiga toxin inh)
COc1ccccc1N(Cc1ccccc1)S(=O)(=O)c1cccc(C(=O)Nc2ccccn2)c1	Cycloheximide cs 25, Shiga toxin inh 50 (no result: Giardia FBPA inh)
COc1ccc(-c2nnc(SCc3nnc(-c4ccc(Cl)cc4)o3)n2-c2ccccc2)cc1	Cycloheximide cs 24.1
Oc1ccc(Br)cc1CNc1ccccn1	Cycloheximide cs 13
Cc1cc(C)c(NC(=O)Cc2csc(C)n2)c(Cl)c1	none (no result: LmPK inh, RE007 growth inh, Cycloheximide cs, Giardia FBPA inh, Shiga toxin inh)
CC1(C)OC(=O)C(=NNc2ccccc2[N+](=O)[O-])C(=O)O1	RE007 growth inh 35µM
CN1CCN(C(=O)c2cc3cc(Cl)ccc3[nH]2)CC1	Cycloheximide cs 12.4!
CCC(=O)Nc1cccc(-c2nc3ccccc3o2)c1	Cycloheximide cs 16
Cc1cccc(C)c1OCc1cc(C(=O)N2CCN(c3ccccc3)CC2C)no1 (stereo unspecified)	Cycloheximide cs 16 (no result: Giardia FBPA inh)
COc1ccc(Cl)cc1NC(=O)c1cnc2sccn2c1=O	none
COc1ccc(C(=O)NNC(=O)C2CC=CCC2)cc1 (stereo unspecified)	Cycloheximide cs 25, Shiga toxin inh 43
CCC(=O)c1ccc(OCC(O)Cn2nnc3ccccc32)cc1 (stereo unspecified)	Cycloheximide cs 45, Shiga toxin inh 65
CN(C)C(CNC(=O)c1cccc(S(=O)(=O)N2CCN(c3ccc(F)cc3)CC2)c1)c1ccccc1 (stereo unspecified)	none (no result: LmPK inh, Cycloheximide cs, Giardia FBPA inh, Shiga toxin inh)
C=C1c2cccc(C(F)(F)F)c2O[C@H](C(=O)OCC)[C@H]1OC	none (no result: LmPK inh, Cycloheximide cs, Giardia FBPA inh, Shiga toxin inh)
O=C(Nc1ccc2sccc2c1)c1ccc(Cl)s1	Cycloheximide cs 33, Shiga toxin inh 39
Cc1ccc(/C=N/NC(=O)c2cc(C)oc2C)o1	Cycloheximide cs 15
O=C1C2CC=CCC2C(=O)N1Cc1ccccc1 (stereo unspecified)	none
Cc1nc(NC(C)C)c2cnn(CCc3ccccc3)c2n1	Cycloheximide cs 19
COc1ccc(CCNC(=O)CSC2=Nc3ccccc3C3=NC(CCC(=O)NCc4ccccc4)C(=O)N23)cc1OC (stereo unspecified)	none (no result: LmPK inh, RE007 growth inh, Cycloheximide cs, Giardia FBPA inh, Shiga toxin inh)
O=C(COC(=O)CCNS(=O)(=O)c1ccccc1)NC(=O)c1ccccc1	none (no result: LmPK inh, Cycloheximide cs, Giardia FBPA inh, Shiga toxin inh)
